Compounds with a hit are over-represented: about 3.4% of the library has one in this group of screens.
HSF-1 act: HSF-1 activators, primary screen, NIH3T3-HGL cells, MG132 stress, luminescence, single point; NIH3T3-HGL HSF-1 luciferase reporter, 8 h; 100% = twice DMSO control signal; activation, % at 9 µM; hit rate 1.7% among 300,000; AID 504408, 2011;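 active = mean replicate activation of at least 50% with a set share of replicates each reaching 50%; inconclusive = only one of those two conditions met; inactive = mean below 50% and too few replicates reaching it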;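 also: 0% = median of the neutral control wells and 100% = twice that signal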
HSF1 inh: HSF1 inhibitors in luciferase reporter cells, primary screen, cell-based, NIH3T3, luminescence; NIH3T3-HGL HSE-luciferase, MG132-induced, luminescence 8 h; active compounds read low; activity change, negative = inhibition, % at 7.5 µM (by protocol); hit rate 0.77% among 300,000;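 active = more than half of replicate wells show activity change below -50%, luminescence cut by over half; inconclusive = some wells, but at most half, below -50%; inactive = no replicate well below -50%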;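 also: luciferase reports HSF-1 transcriptional activity via heat shock element; 0% = median of DMSO wells and -100% = zero luminescence signal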
esBAF inh: Bmi1 luciferase reporter increase in mESCs, primary screen, esBAF inhibitor project, mouse ES cells, Bmi1 luciferase knock-in, single point; 24 h; 100% = twice the neutral-well signal; reporter increase, % at 12.5 µM; hit rate 2% among 350,000; AID 602393, 2012; in the data active = activation above about 40%; inconclusive = no clear call, values can overlap the other calls;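 also: 0% = median of the plate's neutral control wells and 100% = double that signal; a rise in the Bmi1 reporter signal indicates esBAF inhibition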
Vif imaging: HIV Vif self-association inhibitors, primary screen, imaging, HEK293T, single point | HEK293T cells, Vif self-association by quenched fluorescence, 24 h | hit rate 0.35% among 340,000 | inhibition, % at 7.49 µM; in the data active = inhibition above about 50%, passing the limit was not always enough; inconclusive = no clear call, values can overlap the other calls; inactive = below about 31%
Starred values were filed as active, the others as inactive; ? = inconclusive; · = no result shown.

SMILES	HSF-1 act	HSF1 inh	esBAF inh	Vif imaging
Cc1ccccc1S(=O)(=O)N(C)C[C@H]1OCc2ccccc2-c2c(n(C)c3ccccc23)C(=O)N([C@@H](C)CO)C[C@@H]1C	·	·	-2	·
Cc1ccccc1OCC(=O)Nc1sc2c(c1C#N)CCC2	50	13	47*	11
CC(Sc1nc2ccccc2s1)C(=O)Nc1nnc(C(C)C)s1 (stereo unspecified)	-71	-63*	-16	-2
O=[N+]([O-])c1cccc(-c2nnc(-c3ccc4c(c3)OCO4)o2)c1	-7	6	·	-5
COCC#Cc1ccc2c(c1)O[C@H](CN(C)Cc1ccccc1F)[C@@H](C)CN([C@H](C)CO)S2(=O)=O	·	·	-2	·
c1ccc2cc(OCc3nc4ccccc4[nH]3)ccc2c1	43	31	51*	-4
CN(C)C(=O)c1ccc(-c2ccc([C@@H]3[C@@H](C#N)N(C(=O)C4CCOCC4)[C@H]3CO)cc2)cc1	·	·	2	·
Cc1noc(C)c1NC(=O)Nc1ccc2c(c1)C(=O)N(C)[C@@H]1CC[C@@H](CC(=O)NCc3ccc(Cl)cc3)O[C@H]1CO2	·	·	-2	·
COc1ccc(C(=O)C=Cc2cccs2)c(O)c1	·	·	45*	14
Cc1cccc(S(=O)(=O)NCCC(=O)OC(C)C(=O)NC(=O)NC2CCCCC2)c1 (stereo unspecified)	53*	21	1	-1
O=C(COc1ccc(Br)cc1Cl)NC(=O)NC1CCCC1	·	·	51*	-5
O=C(Cc1ccccn1)N[C@H]1C=C[C@H](CC(=O)N2CCCCC2)O[C@H]1CO	·	·	-3	·
COc1ccc2oc(C(=O)OCC(=O)N(C)CC(=O)Nc3ccc(C)cc3)c(C)c2c1	-61	-51*	·	8
Cc1cccc(Oc2nc3ccccn3c(=O)c2/C=C(\C#N)C(=O)NC2CCS(=O)(=O)C2)c1 (stereo unspecified)	34	14	·	1
O=c1[nH]c2ccccc2nc1-c1ccc(Cl)cc1	59*	24	·	-6
C[C@@H]1CN([C@@H](C)CO)C(=O)c2cc(C#C[C@@H](C)O)cnc2O[C@H]1CN(C)C(=O)c1ccccc1F	·	·	0	·
CCS(=O)(=O)Nc1ccc2c(c1)C(=O)N(C)[C@@H]1CC[C@@H](CC(=O)NCCCN3CCOCC3)O[C@H]1CO2	·	·	1	·
Cc1cccc(N2CCN(C(=O)CNC(=O)c3ccccc3)CC2)c1C	15	-1	50*	2
O=C(/C=C/c1nc2ccccc2s1)N1CCCCCC1	75*	32	32	4
CC(=O)c1ccc(S(=O)(=O)N(Cc2cc3cc4c(cc3[nH]c2=O)OCCO4)CC2CCCO2)cc1 (stereo unspecified)	31	20	46*	24
COc1ccc(OCc2nc3ccccc3[nH]2)cc1	32	26	21	-4
O=C(C[C@@H]1C=C[C@@H](NC(=O)Nc2cc(F)ccc2F)[C@@H](CO)O1)Nc1ccccc1	·	·	6	·
C[C@H]1CN([C@@H](C)CO)C(=O)c2cc(C#CCN(C)C)cnc2O[C@@H]1CN(C)Cc1ccc2c(c1)OCO2	·	·	-2	·
CC(=O)Nc1cccc(N/C=C(\C=O)c2nc3ccccc3o2)c1	4	-2	58*	-6
N#CC1=C(N)NC(SCc2ccc(F)cc2)=C(C#N)C12CCCCC2	166*	119	-9	-9
SMILES	HSF-1 act	HSF1 inh	esBAF inh	Vif imaging
CC(=O)N1N=C(c2ccc(Cl)cc2)OC1c1ccc(C(C)C)cc1 (stereo unspecified)	-4	-3	·	·
C/C=C/c1ccc2c(c1)O[C@@H](CN(C)C(=O)C1CC1)[C@@H](C)CN([C@@H](C)CO)S2(=O)=O	·	·	12	·
O=C(NCc1ccc(Cl)cc1)c1cnn2ccccc12	36	28	60*	-12
COc1ccc(CN(C)C[C@@H]2Oc3ccc(NS(=O)(=O)c4c(C)noc4C)cc3CC(=O)N([C@@H](C)CO)C[C@H]2C)cc1	·	·	-4	·
Cc1ccc(-n2cc(CN3CCN(c4ccccn4)CC3)c(-c3ccc(F)cc3)n2)cc1	-10	-4	5	2
COc1ccc(CCNC(=O)Cc2cccs2)cc1	-67	-55*	·	-1
C=CCOc1c(CNc2cccc(C(=O)O)c2)cccc1OC	-27	-10	52*	·
Cc1cc(N)n2nc(C)c(-c3ccccc3)c2n1	9	-4	3	11
O=C(Nc1ccc(N2CCCCC2)cc1)c1ccccn1	-71	-67*	-81	-9
COC(=O)C1C(=O)c2c([nH]c(C(=O)OC3CCCC3C)c2C)CC1C (stereo unspecified)	37	26	74*	-7
COc1ccc(-c2ccc3n(c2=O)C[C@@H]2[C@@H](CO)[C@H](C(=O)NCC4CC4)N(C(=O)NC(C)C)[C@H]32)cc1	·	·	-1	·
COc1ccc(NC(=O)Nc2ccc3c(c2)[C@@H]2C[C@@H](CC(=O)NCc4ccc5c(c4)OCO5)O[C@@H](CO)[C@@H]2O3)cc1	·	·	-1	·
CCCCCc1ccc(-c2ccc(/C=C/C(N)=O)cc2)nc1	-16	3	·	1
O=S(=O)(c1ccc(Cl)cc1)N1CCSC1c1ccco1 (stereo unspecified)	·	·	0	6
Cc1ccc(C(=O)NC(=S)Nc2cccnc2Cl)cc1	65*	33	23	-14
Cc1cc(C(=O)NC(=S)Nc2cccc(NC(=O)C(C)C)c2)ccc1[N+](=O)[O-]	-18	-12	49*	-7
COc1cc(N=Nc2ccc3ccccc3c2)ccc1O	55*	30	-1	3
COc1ccc(CN(C(=O)c2cc3ccccc3oc2=O)C2CCS(=O)(=O)C2)cc1OC (stereo unspecified)	56*	23	62*	7
Cc1nnc(SCCc2ccccc2)[nH]c1=O	21	0	-2	-3
Cc1ccc(-n2cc(CN3CCN(Cc4nccn4C)CC3)c(-c3ccc(F)cc3)n2)cc1	55*	32	-22	-6
Clc1ccc(C=NNc2ccccn2)c(Cl)c1	·	·	43*	-3
O=C(c1ccco1)N1CCN(c2ncnc3c2nnn3Cc2ccccc2Cl)CC1	12	3	-1	60*
CCc1cccc2c1NC(=O)C21N2CCCC2C(C(=O)c2ccc3ccccc3c2)C12C(=O)Nc1ccccc12 (stereo unspecified)	23	16	·	-2
Cc1noc(C)c1NC(=O)N[C@@H]1CC[C@@H](CC(=O)Nc2ccc(-c3ccccc3)cc2)O[C@@H]1CO	·	·	5	·
Cc1ccccc1-c1nc2cc(NC(=O)C3CC3)ccc2o1	91*	59	63*	-4
CCOc1cc(/C=C2\SC(=Nc3ccccc3)N(c3ccccc3)C2=O)ccc1OCC(=O)O	26	6	·	-4
CCOC(=O)COn1c(=O)c(-c2cc3ccccc3o2)[n+]([O-])c2ccccc21	41	22	52*	2
Cc1[nH]nc(N)c1N=Nc1ccc(Br)cc1	20	2	·	·
COc1cccc(CN(C(=O)c2cc3ccccc3oc2=O)C2CC2)c1	38	8	57*	-10
COc1cc2ccccc2cc1C(=O)Nc1ccc(C)cc1	39	21	46*	-8

Screening data deposited in PubChem BioAssay by Broad Institute.
